Data taken from PubChem BioAssay (NCATS).
Results filed as inconclusive are left out. The source made the active and inactive calls. The call rests on the fitted dose curve; in most records, active means well fitted curve in the direction sought with a large enough effect; inconclusive means small, poorly fitted or top-dose-only effect, or another doubt; inactive means no such curve, though single readings can be large; an effect the other way counts as inactive or inconclusive.

Tests used:
[1] = qHTS of Trypanosoma Brucei Inhibitors: LOPAC Validation (AID 624147)
Method in brief: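 Luminescence from Kinase-Glo Plus, added after a 45-minute room-temperature reaction, served as the end-point read-out. The enzyme and substrate were preincubated with compound before ADP (130 uM final) initiated turnover. Concentration-effect curves came from normalized qHTS data.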

[2] = target: Glucagon-like peptide 1 receptor (Homo sapiens) (UniProt P43220); assay: qHTS of GLP-1 Receptor Agonists: LOPAC Validation (AID 624148);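 further: luminescence from a luciferase reporter switched on by cAMP; higher luminescence signal means agonism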
Glucagon-like peptide 1 receptor (Homo sapiens), sequence (P43220 whole entry, looked up): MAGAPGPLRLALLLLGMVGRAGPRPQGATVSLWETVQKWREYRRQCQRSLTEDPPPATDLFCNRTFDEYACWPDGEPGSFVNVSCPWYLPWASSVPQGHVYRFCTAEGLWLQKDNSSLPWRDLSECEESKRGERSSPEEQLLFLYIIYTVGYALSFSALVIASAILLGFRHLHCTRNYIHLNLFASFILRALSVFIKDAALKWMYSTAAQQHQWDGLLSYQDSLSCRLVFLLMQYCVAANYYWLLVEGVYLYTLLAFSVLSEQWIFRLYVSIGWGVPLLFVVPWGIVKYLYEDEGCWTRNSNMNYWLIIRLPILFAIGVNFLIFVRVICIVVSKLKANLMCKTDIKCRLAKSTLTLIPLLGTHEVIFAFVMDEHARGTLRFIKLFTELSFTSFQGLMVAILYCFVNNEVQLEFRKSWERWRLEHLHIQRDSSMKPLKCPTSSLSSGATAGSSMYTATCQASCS
Method in brief: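 Agonism scored as increased luciferase luminescence driven by cAMP in HEK293 clones carrying GLP-1R. Cells settled 12 hours, received compound for 4-6 hr at 37 deg C, 5% CO2, and were read after 12 min detection reagent at RT.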

[3] = qHTS of Nrf2 Activators: LOPAC Validation (AID 624149)
Method in brief: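 Luciferase signal from ARE activation, read with Steady-Glo after 30 min at room temperature. Compounds were pin-transferred onto AREc32_Fluc cells (1000/well, OPTI-MEM/5% FBS, seeded overnight) and left 24 hr at 37 deg C.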

[4] = HTS Assay for Allosteric Antagonists of the Human D2 Dopamine Receptor: Hit Validation in HTRF (AID 624455);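 further: stable D1 dopamine receptor cell line scored for blocking the D1 response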
Method in brief: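 Inhibition of the D1-mediated response was measured by HTRF. Cells used were a line stably expressing the D1 dopamine receptor.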

[5] = target: Arylsulfatase A (Homo sapiens) (UniProt P15289); assay: qHTS screen for enhancers of Arylsulfatase A (ASA1): LOPAC Validation Assay (AID 720538)
Arylsulfatase A (Homo sapiens), sequence (P15289 whole entry, looked up): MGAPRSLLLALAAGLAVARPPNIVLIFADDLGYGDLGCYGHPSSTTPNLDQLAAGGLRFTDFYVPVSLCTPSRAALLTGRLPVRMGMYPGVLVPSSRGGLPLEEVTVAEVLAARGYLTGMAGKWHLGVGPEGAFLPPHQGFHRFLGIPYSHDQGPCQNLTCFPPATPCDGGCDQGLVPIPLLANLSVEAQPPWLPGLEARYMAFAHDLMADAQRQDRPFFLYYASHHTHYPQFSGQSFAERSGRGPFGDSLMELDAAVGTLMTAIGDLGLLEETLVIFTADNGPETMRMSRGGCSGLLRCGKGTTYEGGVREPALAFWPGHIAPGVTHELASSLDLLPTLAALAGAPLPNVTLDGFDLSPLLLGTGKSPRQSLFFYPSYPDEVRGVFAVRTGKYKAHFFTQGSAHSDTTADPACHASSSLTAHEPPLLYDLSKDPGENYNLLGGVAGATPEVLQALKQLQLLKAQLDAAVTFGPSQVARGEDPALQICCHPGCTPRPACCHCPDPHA
Method in brief: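 Cell-based enhancement test: residual ASA activity in SV40-transformed I179S patient fibroblasts is measured by pNCS turnover (0.5mM final, 14h, room temperature) following 48h compound incubation; higher fluorescence indicates activation.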

Measured: Potency

c1ccc2c(N3CCNCC3)cccc2c1
inactive: all assays above

CCCN1CC[C@@H]2c3cc(O)ccc3CC[C@@H]21
not listed: [4]
inactive: all other assays above

O=[N+]([O-])c1ccc2nc(N3CCNCC3)ccc2c1
not listed: [5]
inactive: all other assays above

Cc1[nH]c2ccc(O)cc2c1CCN
inactive: all assays above
